Gal4-VP16 FLuc: inhibits Gal4-VP16 luciferase reporter, ROR gamma counter-screen. Drosophila S2 Gal4-VP16 UAS-luciferase, luminescence, 20 h. Potency, µM (titrated, usually from 53.6 µM), inactives show at the top dose activity, negative = inhibition, usual class: inhibitors. 310,000 tested, 3.5% active. AID 2546;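 also: Gal4-VP16 expression switched on by copper sulfate through the metallothionein promoter; % is scaled to controls: 0 for no effect and ±100 for the full control effect; nearly all actives have a fitted effect of over 50% in size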
HepG2 tox-1: HepG2 cytotoxicity, counter-screen for TGF-b inhibitors | HepG2 CAGA-GFP viability, ATP luminescence, 18 h | Potency, µM (series often up to 46.1 µM), for the others: at the top dose activity change, negative = cytotoxicity, actives largely listed as cytotoxic | 410,000 tested, 0.76% active | AID 588856
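CellTiter-Glo luminescence gave cytotoxicity after 18 hours at 37 degrees C. The cells were HepG2 CAGA-GFP in 1% FBS DMEM, stimulated with 500 pg/mL TGF-beta after compound addition. %Activity was normalised to no-cell wells (complete cell-killing) and DMSO (no toxicity), and curves were fitted and classified.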
TGFb SMAD3 inh: blocks TGF-b signaling | HepG2 CAGA-GFP TGF-b/SMAD3 reporter, GFP fluorescence, 18 h; TGF-beta stimulated, 500 pg/mL final | Potency, µM (titrated, usually from 46.1 µM), without a hit: top-dose activity, negative = inhibition, most hits filed as inhibitors | 410,000 tested, 1.2% active | AID 588855; also: % is scaled to controls: 0 for no effect and ±100 for the full control effect; nearly all actives have a fitted effect of over 65% in size
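Read-out: total well GFP (ex488/em500-530) summed from mean per-cell fluorescence. Cells: HEPG2 CAGA-GFP, 1% FBS DMEM, 18 h at 37 degrees C with 500 pg/mL final TGF-beta. Unstimulated wells served as the full-inhibition control; stimulated DMSO wells = 0%.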
RORgamma inh: blocks mouse ROR gamma transcriptional activity; Drosophila S2 Gal4-RORgamma UAS-luciferase reporter, 20 h; Potency, µM (top dose mostly 53.6 µM), for inactives: at the top dose activity change, negative = inhibition, hits mostly inhibitors; 310,000 tested, 5.4% active; AID 2551; also: % is scaled to controls: 0 for no effect and ±100 for the full control effect; nearly all actives have a fitted effect of over 60% in size
Target sequence (P51450 whole entry, looked up, the tested form may be a part): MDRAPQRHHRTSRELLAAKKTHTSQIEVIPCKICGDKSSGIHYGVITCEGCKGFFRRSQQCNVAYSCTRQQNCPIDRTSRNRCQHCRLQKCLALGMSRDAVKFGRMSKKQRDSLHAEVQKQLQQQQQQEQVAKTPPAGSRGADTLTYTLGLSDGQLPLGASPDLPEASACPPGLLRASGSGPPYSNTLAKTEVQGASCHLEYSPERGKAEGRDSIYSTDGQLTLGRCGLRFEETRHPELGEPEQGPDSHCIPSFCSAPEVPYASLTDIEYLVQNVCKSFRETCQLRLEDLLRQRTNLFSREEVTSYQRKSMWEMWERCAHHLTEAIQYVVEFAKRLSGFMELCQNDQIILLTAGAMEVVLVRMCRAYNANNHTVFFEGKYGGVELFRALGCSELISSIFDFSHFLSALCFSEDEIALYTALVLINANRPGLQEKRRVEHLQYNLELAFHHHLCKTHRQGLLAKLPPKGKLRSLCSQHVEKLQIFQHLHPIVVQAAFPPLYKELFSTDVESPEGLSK
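A Gal4/UAS one-hybrid system in insect cells: metallothionein-promoter Gal4–ROR gamma fusion plus Photinus luciferase reporter. Copper sulfate 700 uM final, 20 hr ambient incubation, luminescent detection after 10 min with reagent.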
ATXN2 expr inh: reduces ATXN2 reporter expression in HEK-293 cells; HEK-293 ATXN2-luciferase reporter, luminescence, 24 h; 360,000 tested, 0.72% active; AID 1745845; Potency, µM (highest dose often 57 µM), for the others: top-dose activity change, negative = inhibition, usual class: inhibitors; also: % is scaled to controls: 0 for no effect and ±100 for the full control effect; nearly all actives have a fitted effect of over 55% in size
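ATXN2-luciferase reporter cells (luciferase flanked by upstream and downstream ATXN2 gene portions) were treated 24 h at 37 °C with compounds at up to 57 uM. SteadyGlo luminescence gave expression; GF-AFC fluorescence gave viability.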
S2 tox: viability counter-screen for ATXN expression inhibitors; S2 cells (HEK-293 line with an ATXN2-luciferase reporter) viability, CellTiter-Fluor protease fluorescence, 24 h; Potency, µM (titrated, usually from 56.7 µM), usual class: cytotoxic; 400,000 tested, 0.49% active; also: nearly all actives have a fitted effect of over 40% in size
TGFb CAGA inh: TGF-b pathway inhibition, cherry-pick retest | HepG2 CAGA-GFP TGF-b reporter, GFP fluorescence, 18 h; cells stimulated with TGF-beta, 500 pg/mL | 1,600 tested, 63% active | shares compounds with TGFb SMAD3 inh | Potency, µM (titrated, usually from 46.1 µM), for the others: top-dose activity, negative = inhibition, hits mostly inhibitors; also: % is scaled to controls: 0 for no effect and ±100 for the full control effect; nearly all actives have a fitted effect of over 65% in size
HepG2 tox-2: HepG2 cytotoxicity, TGF-b inhibitor counterscreen; HepG2 CAGA-GFP viability, ATP luminescence, 18 h; cells stimulated with TGF-beta, 500 pg/mL; Potency, µM (doses to about 46.1 µM), without a hit: at the top dose activity, negative = cytotoxicity, most hits filed as inhibitors; 1,600 tested, 27% active; shares compounds with TGFb SMAD3 inh; also: % is scaled to controls: 0 for no effect and ±100 for the full control effect; nearly all actives have a fitted effect of over 70% in size
CCL64 TGFb inh: TGF-b inhibition, CCL64 orthogonal assay | shares compounds with TGFb SMAD3 inh | CCL64 CAGA-GFP reporter, TGF-b stimulated, GFP fluorescence, 18 h | Potency, µM (top dose mostly 46.1 µM), without a hit: top-dose activity, negative = inhibition, actives largely listed as inhibitors | 1,600 tested, 41% active | AID 720536; also: nearly all actives have a fitted effect of over 65% in size
COP TGFb inh: TGF-b inhibition validated with COP promoter; Potency, µM (series often up to 46.1 µM), for inactives: at the top dose activity, negative = inhibition, actives largely listed as inhibitors; shares compounds with TGFb SMAD3 inh; AID 720537; HepG2 COP-GFP TGF-b reporter, GFP fluorescence, 18 h; cells stimulated by added recombinant TGF-beta; 1,600 tested, 3% active; also: nearly all actives have a fitted effect of over 70% in size
An asterisk follows results filed as active; i = inactive; u = inconclusive; x = no result shown; [ ] = another dose, or the depositor's remark. Rows were chosen to be rich in hits. Some 6.3% of all compounds tested hit in one or more screens of this group. Calls follow the shape of the dose curve; as a rule, active = well fitted curve in the direction sought with a large enough effect; inconclusive = small, poorly fitted or top-dose-only effect, or another doubt; inactive = no such curve, though single readings can be large; an effect the other way counts as inactive or inconclusive. Potency is read from the fitted curve at half-maximal effect.

SMILES	Gal4-VP16 FLuc	HepG2 tox-1	TGFb SMAD3 inh	RORgamma inh	ATXN2 expr inh	S2 tox	TGFb CAGA inh	HepG2 tox-2	CCL64 TGFb inh	COP TGFb inh
COc1cc(-c2noc(C)c2/C=C/c2cccc([N+](=O)[O-])c2)cc(OC)c1OC	-9.2%	-19.1%	12.6µM*	u	u	u	u	-27.5%	u	-10.7%
COc1ccc(NC(=O)CN2CCN(c3c(C)cccc3C)CC2)cc1	x	-13.4%	-9.3%	x	-22.8%	i	x	x	x	x
Oc1ccc2ccccc2c1C=NNc1ccccn1	x	-35.0%	u	x	u	u	x	x	x	x
CCN1CCCc2cc(CN(CCN3CCOCC3)C(=S)Nc3ccccc3C)ccc21	-10.5%[10 µM]	-18.9%	-1.7%	4.9%	-15.7%	i	x	x	x	x
O=C(C(=O)c1cc(Br)ccc1O)c1cc(Br)ccc1O	x	-34.7%	6.31µM*	x	u	u	6.51µM*	11.6µM*	4.61µM*	81.4%
Cc1cccc(N2C(=O)C(Cc3ccccc3)NC2=S)c1 (configuration not stated)	u	5.3%	-2.3%	u	5.2%	i	x	x	x	x
O=C(Nc1ccc(-c2nc3ccccc3s2)c(O)c1)c1ccc(Br)cc1	x	-0.9%	12.3%	x	0.3%	i	x	x	x	x
CCCOc1ccc(C(=O)CCN2CCN(C(=O)OCC)CC2)cc1	u	-44.6%	15.8µM*	-19.9%	u	u	8.2µM*	20.6µM*	18.4µM*	23.1µM*
COc1ccc(OC(=O)COc2ccc(C)cc2)cc1	-4.4%	-9.8%	-14.2%	-18.2%	-6.0%	i	x	x	x	x
O=C(C(=Cc1ccc(F)cc1)C(=O)c1ccccc1)c1ccccc1	x	-16.4%	8.91µM*	x	0.0%	i	3.66µM*	u	13µM*	26.9%
Cc1cc(NC(=O)CS(=O)(=O)c2cn(Cc3cccc(Cl)c3)c3ccccc23)no1	x	3.5%	17.8µM*	x	0.0%	u	11.6µM*	-11.3%	-23.3%	20.7%
COc1cccc(N2CCN(Cc3nnc(-c4ccc5c(c4)OCO5)o3)CC2)c1	x	-23.4%	-16.6%	x	9.1%	i	x	x	x	x
CCCCNc1c(-c2ccc(OC)c(SC3CCCCC3)c2)nc2cc(C)ccn12	x	-50.4%	20µM*	x	u	u	u	u	16.4µM*	35.1%
COc1cc(NC(=O)c2ccccc2Cl)c2ncccc2c1	0.0%	-29.1%	u	41.7%	-15.9%	i	x	x	x	x
COc1ccccc1-n1cnc2cc(NCc3ccco3)ccc21	24.4%	-1.8%	8.91µM*	u	16.6%	u	13µM*	-3.7%	20.6µM*	-19.5%
